Source: PubChem BioAssay (Tox21)
Results filed as inconclusive are left out. Calls of active or inactive are those of the source. Unless noted, calls follow the shape of the dose curve; as a rule, active = well fitted curve in the direction sought with a large enough effect in the repeat runs; inconclusive = weak or mixed curves; inactive = no such curve, though single readings can be large; an effect the other way counts as inactive or inconclusive.

Experiments:
[1] = qHTS assay to identify small molecule agonists of the sonic hedgehog signaling (Shh) pathway (AID 1259368; calls by dose curve;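 also: NIH/3T3-derived 3T3Gli1-Luc cells carrying a stable Gli1-driven firefly luciferase reporter; series mostly up to about 92 µM; nearly all actives have a fitted effect of over 15% in size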)
Procedure, shortened: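 Stable NIH/3T3 Gli1-Luc reporter clone; 24 hr cpd exposure after a 4 hr settling period; luminescence endpoint.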

[2] = qHTS assay to identify small molecule antagonists of the sonic hedgehog signaling (Shh) pathway (AID 1259369; calls by dose curve; also: nearly all actives have a fitted effect of over 45% in size)
Procedure, shortened: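 Gli1 transcriptional reporter (firefly Luc) in NIH/3T3 background, conditioned-medium activated. 24hr exposure, luminescence endpoint.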

[3] = biological target: Estrogen receptor beta (Homo sapiens) (UniProt Q92731); experiment: qHTS assay to identify small molecule agonists of the estrogen receptor beta (ER-beta) signaling pathway (AID 1259377; active = well fitted activation curve with a large enough effect in the signal ratio in the repeat runs, not every such curve was filed as active; the % refers to the signal ratio)
Procedure, shortened: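 Beta-lactamase reporter readout: fluorescence of LiveBLAzer B/G FRET substrate after 2 h at room temperature, following 16 h compound treatment of ER-beta-UAS-bla HEK293T cells at 37C in 2% charcoal-stripped FBS medium.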

[4] = biological target: Estrogen receptor beta (Homo sapiens) (UniProt Q92731); experiment: qHTS assay to identify small molecule antagonists of the estrogen receptor beta (ER-beta) signaling pathway (AID 1259378; active = well fitted inhibition curve with a large enough effect in the signal ratio in the repeat runs, not every such curve was filed as active; the % refers to the signal ratio)
Procedure, shortened: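 ER-beta-UAS-bla HEK293T cells in 2% charcoal-stripped FBS medium treated with compound plus 1nM final 17-beta-estradiol for 16 hr at 37C. Beta-lactamase reporter read by FRET substrate fluorescence after 2 hours at room temperature.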

[5] = qHTS assay to identify small molecule agonists of the androgen receptor (AR) signaling pathway in the presence of an antagonist - cell viability counter screen (AID 1259379);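 also: MDA-kb2 human breast cancer cells carrying an MMTV luciferase reporter; series mostly up to about 92 µM; nearly all actives have a fitted effect of over 25% in size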
Procedure, shortened: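 Counter screen for cell viability run in parallel with the AR agonist-mode luciferase assay. MDA-kb2 cells were co-treated with nilutamide (3.0uM final) and compounds, then incubated 16 hr at 37C, and CellTiter-Fluor fluorescence was measured.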

[6] = qHTS assay to identify small molecule agonists of the estrogen receptor beta (ER-beta) signaling pathway - cell viability counter screen (AID 1259380); also: nearly all actives have a fitted effect of over 30% in size
Procedure, shortened: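 In this qHTS counter screen, HEK293T cells carrying an ER-beta/UAS beta-lactamase reporter, grown in 2% charcoal-stripped FBS, received compound for 16 hr; ATP-based CellTiter-Glo luminescence was then read after 30 min at room temperature.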

[7] = qHTS assay to identify small molecule antagonists of the estrogen receptor beta (ER-beta) signaling pathway - cell viability counter screen (AID 1259382); also: series mostly up to about 92 µM; nearly all actives have a fitted effect of over 55% in size
Procedure, shortened: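 HEK293T ER-beta-UAS-bla, 2% charcoal-stripped FBS; compounds + 1nM E2 16 hr 37C; CellTiter-Glo luminescence, 30 min RT.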

[8] = qHTS assay to identify small molecule agonists or antagonists of the thyroid stimulating hormone receptor (TSHR) signaling pathway - wild type cell line counter screen (AID 1259384; calls by dose curve)
Procedure, shortened: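 Wild-type Hek293 cells, 800/well, 18 h at 37C, then compound with Ro20-1724 for 30 min RT. cAMP by HTRF (cAMP-d2/anti-cAMP cryptate), 1 h RT, fluorescence read. 15 concentrations, triplicates.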

[9] = biological target: Thyrotropin receptor (Homo sapiens) (UniProt P16473); experiment: qHTS assay to identify small molecule antagonists of the thyroid stimulating hormone receptor (TSHR) signaling pathway (AID 1259385; calls by dose curve; also: nearly all actives have a fitted effect of over 20% in size)
Procedure, shortened: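 TSHR-HEK293 cells (800/well) plated 18 h, then compounds with Ro20-1724 and TSH at 1.5 ng/mL final, 30 min at room temperature. cAMP quantified by HTRF (cAMP-d2/anti-cAMP-cryptate, 1 h); 15 concentrations in triplicate.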

[10] = qHTS assay to identify small molecule agonists of the estrogen receptor alpha (ER-alpha) signaling pathway in the presence of an antagonist - cell viability counter screen (AID 1259386);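 also: series mostly up to about 92 µM; cells exposed to compounds for 22 h at 37 °C before the viability read; nearly all actives have a fitted effect of over 30% in size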
Procedure, shortened: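 Steps: 5-day stripped-FBS culture; seed and incubate 24hr; add ICI-182,780 (10.0nM final); pin 15-point compound titration; incubate 22hr at 37C; add CellTiter-Fluor at 21hr; read fluorescence.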

[11] = biological target: Progesterone receptor (Homo sapiens) (UniProt P06401); experiment: qHTS assay to identify small molecule agonists of the progesterone receptor (PR) signaling pathway (AID 1346784; calls by dose curve; also: nearly all actives have a fitted effect of over 30% in size)
Procedure, shortened: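 HEK 293T PR-UAS-bla reporter cells, 2% charcoal-stripped FBS; 6 hr settle at 37C/5% CO2, compound (DMSO) 16 hr, LiveBLAzer B/G FRET substrate 2 hr RT, fluorescence intensity read.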

[12] = biological target: Progesterone receptor (Homo sapiens) (UniProt P06401); experiment: qHTS assay to identify small molecule antagonists of the progesterone receptor (PR) signaling pathway (AID 1346795; active = well fitted inhibition curve with a large enough effect in the signal ratio in the repeat runs, not every such curve was filed as active; the % refers to the signal ratio)
Procedure, shortened: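 Beta-lactamase reporter, HEK293T PR-UAS-bla line; 2% charcoal-stripped FBS; 6 hr pre-incubation, 37C/5% CO2. Compound + R5020 1 nM final, 16 hr. LiveBLAzer B/G FRET substrate, 2 hr RT; fluorescence intensity read.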

[13] = qHTS assay to identify small molecule antagonists of the progesterone receptor (PR) signaling pathway - cell viability counter screen (AID 1346798); also: series mostly up to about 92 µM; nearly all actives have a fitted effect of over 50% in size
Procedure, shortened: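 Luminescence readout (CellTiter-Glo, 30 min, RT) of viability in PR-UAS-bla HEK293T cells exposed to compound and R5020 agonist for 16 hr at 37C, 5% CO2; run in the same wells as the beta-lactamase reporter read.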

[14] = qHTS assay to identify small molecule antagonists of the TGF-beta/Smad signaling pathway - cell viability counter screen (AID 1346824); also: nearly all actives have a fitted effect of over 50% in size
Procedure, shortened: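 SBE-bla HEK 293T cells, incubated overnight, then compound plus 0.25 ng/mL TGF-beta1 (stock added) for 5 hr at 37 C. Viability was read in the same wells by CellTiter-Glo luminescence after 30 min at room temperature.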

[15] = qHTS assay to identify small molecule agonists of the TGF-beta/Smad signaling pathway - cell viability counter screen (AID 1346829); also: top concentration of the series differs between compounds; nearly all actives have a fitted effect of over 45% in size
Procedure, shortened: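 Same-well cytotoxicity: CellTiter-Glo added after the 2 hr room-temperature beta-lactamase substrate step, luminescence measured 30 min later; cells had 5 hr of compound at 37 C.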

[16] = qHTS assay to identify small molecule agonists of the TGF-beta/Smad signaling pathway (AID 1346859; active = well fitted activation curve with a large enough effect in the signal ratio in the repeat runs, not every such curve was filed as active; the % refers to the signal ratio; also: series mostly up to about 77 µM)
Procedure, shortened: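 Read-out: fluorescence at 460 and 530 nm (405 nm excitation) after a 2 hr room-temperature incubation with beta-lactamase FRET substrate. SBE-bla HEK 293T cells had been treated with test compounds for 5 hr at 37 C.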

[17] = biological target: Estrogen receptor (Homo sapiens) (UniProt P03372); experiment: qHTS assay to identify small molecule agonists of the estrogen receptor alpha (ER-alpha) signaling pathway in the presence of an antagonist (AID 1259383; calls by dose curve; also: top concentration of the series differs between compounds; nearly all actives have a fitted effect of over 15% in size)
Procedure, shortened: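 ER-alpha agonism measured under antagonist challenge: 10.0nM ICI-182,780 (final) plus compound, 15 concentrations, 22hr, VM7Luc4E2 ERE-luciferase cells. Read by luminescence.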

[18] = qHTS assay to identify small molecule agonists of the progesterone receptor (PR) signaling pathway - cell viability counter screen (AID 1346799; calls by dose curve; also: nearly all actives have a fitted effect of over 45% in size)
Procedure, shortened: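 HEK293T PR-UAS-bla, 3,000 cells/well, 2% charcoal-stripped FBS; 6 h settle, compound 16 h at 37C/5% CO2; LiveBLAzer 2 h RT, then CellTiter-Glo 30 min RT, luminescence read.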

[19] = biological target: Thyrotropin-releasing hormone receptor (Homo sapiens) (UniProt P34981); experiment: qHTS assay to identify small molecule antagonists of the thyrotropin-releasing hormone receptor (TRHR) signaling pathway (AID 1346877; active = well fitted inhibition curve with a large enough effect in the repeat runs, not every such curve was filed as active; also: series mostly up to about 51 µM)
Procedure, shortened: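 Human TRHR in HEK293 cells; inhibition of the intracellular calcium rise triggered by 1 nM TRH was followed by fluorescence over 3 min. Compounds were run at 15 concentrations, three replicates each.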

[20] = biological target: Androgen receptor (Homo sapiens) (UniProt P10275); experiment: qHTS assay to identify small molecule agonists of the androgen receptor (AR) signaling pathway in the presence of an antagonist (AID 1259381; calls by dose curve; also: nearly all actives have a fitted effect of over 15% in size)
Procedure, shortened: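 AR antagonist background: nilutamide 3.0uM final. Cell line: MDA-kb2, MMTV-driven luciferase, responsive to both AR and GR. Exposure 16hr, 37C, no CO2; ONE-Glo luminescence.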

Measured: Potency

Progesterone receptor (Homo sapiens), sequence (P06401 whole entry, looked up): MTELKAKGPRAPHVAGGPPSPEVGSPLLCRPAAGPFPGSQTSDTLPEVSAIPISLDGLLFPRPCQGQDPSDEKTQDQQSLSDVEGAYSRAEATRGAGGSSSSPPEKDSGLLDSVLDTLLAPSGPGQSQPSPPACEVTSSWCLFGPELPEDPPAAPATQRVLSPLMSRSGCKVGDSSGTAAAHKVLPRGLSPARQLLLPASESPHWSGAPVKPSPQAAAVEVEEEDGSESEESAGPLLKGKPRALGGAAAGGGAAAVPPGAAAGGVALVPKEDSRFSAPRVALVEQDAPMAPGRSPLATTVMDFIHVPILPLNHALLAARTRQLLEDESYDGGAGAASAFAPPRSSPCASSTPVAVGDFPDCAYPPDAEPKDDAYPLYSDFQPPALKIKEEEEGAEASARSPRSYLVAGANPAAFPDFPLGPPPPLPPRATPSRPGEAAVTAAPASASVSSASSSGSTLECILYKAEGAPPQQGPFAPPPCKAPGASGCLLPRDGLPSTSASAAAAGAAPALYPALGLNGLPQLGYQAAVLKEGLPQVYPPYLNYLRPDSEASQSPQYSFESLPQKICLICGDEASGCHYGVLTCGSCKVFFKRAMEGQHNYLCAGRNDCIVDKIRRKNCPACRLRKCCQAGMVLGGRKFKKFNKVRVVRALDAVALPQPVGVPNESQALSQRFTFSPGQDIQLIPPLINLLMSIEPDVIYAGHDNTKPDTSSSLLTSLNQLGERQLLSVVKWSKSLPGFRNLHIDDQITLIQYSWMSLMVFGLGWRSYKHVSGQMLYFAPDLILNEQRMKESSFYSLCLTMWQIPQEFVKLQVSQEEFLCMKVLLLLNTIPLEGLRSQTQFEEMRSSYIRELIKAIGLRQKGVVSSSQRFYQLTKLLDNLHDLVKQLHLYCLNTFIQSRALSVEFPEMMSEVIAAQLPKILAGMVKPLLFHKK
Thyrotropin-releasing hormone receptor (Homo sapiens), sequence (P34981 whole entry, looked up): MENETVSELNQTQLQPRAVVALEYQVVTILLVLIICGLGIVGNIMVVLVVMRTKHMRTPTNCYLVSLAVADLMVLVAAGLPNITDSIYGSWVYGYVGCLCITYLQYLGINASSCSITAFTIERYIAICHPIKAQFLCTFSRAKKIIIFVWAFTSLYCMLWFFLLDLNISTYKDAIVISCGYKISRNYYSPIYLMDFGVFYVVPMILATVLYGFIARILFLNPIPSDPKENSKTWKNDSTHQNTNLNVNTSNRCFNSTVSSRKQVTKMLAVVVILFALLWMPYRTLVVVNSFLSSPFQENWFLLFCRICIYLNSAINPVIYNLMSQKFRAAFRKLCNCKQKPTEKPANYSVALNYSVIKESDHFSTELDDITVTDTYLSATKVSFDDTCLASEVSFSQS
Estrogen receptor beta (Homo sapiens), sequence (Q92731 whole entry, looked up): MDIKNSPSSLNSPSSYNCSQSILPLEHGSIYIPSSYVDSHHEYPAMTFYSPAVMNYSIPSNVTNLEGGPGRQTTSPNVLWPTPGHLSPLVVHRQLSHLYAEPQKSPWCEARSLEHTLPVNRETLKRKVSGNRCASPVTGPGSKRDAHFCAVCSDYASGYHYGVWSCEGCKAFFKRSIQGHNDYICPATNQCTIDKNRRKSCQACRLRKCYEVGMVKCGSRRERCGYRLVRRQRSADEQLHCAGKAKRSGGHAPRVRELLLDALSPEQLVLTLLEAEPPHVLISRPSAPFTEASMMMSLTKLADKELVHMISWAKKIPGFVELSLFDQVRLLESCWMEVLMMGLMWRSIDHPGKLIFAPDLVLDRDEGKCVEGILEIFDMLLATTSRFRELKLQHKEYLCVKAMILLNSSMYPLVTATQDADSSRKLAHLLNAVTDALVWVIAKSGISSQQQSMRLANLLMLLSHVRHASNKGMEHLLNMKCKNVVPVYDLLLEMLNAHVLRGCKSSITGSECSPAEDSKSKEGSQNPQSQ
Thyrotropin receptor (Homo sapiens), sequence (P16473 whole entry, looked up): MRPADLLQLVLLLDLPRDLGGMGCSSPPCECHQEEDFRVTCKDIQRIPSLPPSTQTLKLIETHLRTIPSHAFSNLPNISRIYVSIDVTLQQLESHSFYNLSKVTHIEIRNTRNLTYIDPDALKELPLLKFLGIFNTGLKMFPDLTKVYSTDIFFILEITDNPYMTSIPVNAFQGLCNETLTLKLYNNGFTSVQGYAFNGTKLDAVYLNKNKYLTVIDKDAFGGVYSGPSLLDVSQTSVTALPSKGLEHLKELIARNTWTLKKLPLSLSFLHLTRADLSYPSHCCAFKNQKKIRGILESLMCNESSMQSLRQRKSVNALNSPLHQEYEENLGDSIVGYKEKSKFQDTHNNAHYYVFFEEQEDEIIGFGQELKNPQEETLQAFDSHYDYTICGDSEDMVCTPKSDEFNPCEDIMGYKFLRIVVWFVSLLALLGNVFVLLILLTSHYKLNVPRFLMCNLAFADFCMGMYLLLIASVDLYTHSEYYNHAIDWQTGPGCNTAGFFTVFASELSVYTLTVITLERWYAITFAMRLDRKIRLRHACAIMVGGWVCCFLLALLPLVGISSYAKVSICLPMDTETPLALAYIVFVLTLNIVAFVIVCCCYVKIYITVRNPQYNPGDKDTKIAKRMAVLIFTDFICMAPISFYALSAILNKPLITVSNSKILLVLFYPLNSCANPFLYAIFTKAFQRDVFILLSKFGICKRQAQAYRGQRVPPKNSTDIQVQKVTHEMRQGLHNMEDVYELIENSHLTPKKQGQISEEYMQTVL
Estrogen receptor (Homo sapiens), sequence (P03372 whole entry, looked up): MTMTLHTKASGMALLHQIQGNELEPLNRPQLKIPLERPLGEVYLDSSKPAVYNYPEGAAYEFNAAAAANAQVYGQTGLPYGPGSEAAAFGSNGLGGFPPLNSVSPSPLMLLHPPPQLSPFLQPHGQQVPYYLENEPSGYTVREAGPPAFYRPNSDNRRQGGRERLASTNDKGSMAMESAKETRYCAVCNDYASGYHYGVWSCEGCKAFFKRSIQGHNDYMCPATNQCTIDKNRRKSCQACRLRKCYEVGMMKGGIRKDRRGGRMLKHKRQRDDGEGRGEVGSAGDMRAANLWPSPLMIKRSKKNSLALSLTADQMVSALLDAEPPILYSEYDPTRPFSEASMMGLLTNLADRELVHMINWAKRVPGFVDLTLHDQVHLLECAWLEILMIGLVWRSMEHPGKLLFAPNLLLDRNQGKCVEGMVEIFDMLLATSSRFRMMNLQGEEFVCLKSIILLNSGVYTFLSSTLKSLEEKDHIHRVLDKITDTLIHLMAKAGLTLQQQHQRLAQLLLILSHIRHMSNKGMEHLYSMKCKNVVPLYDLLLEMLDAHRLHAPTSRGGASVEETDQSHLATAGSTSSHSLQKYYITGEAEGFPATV
Androgen receptor (Homo sapiens), sequence (P10275 whole entry, looked up): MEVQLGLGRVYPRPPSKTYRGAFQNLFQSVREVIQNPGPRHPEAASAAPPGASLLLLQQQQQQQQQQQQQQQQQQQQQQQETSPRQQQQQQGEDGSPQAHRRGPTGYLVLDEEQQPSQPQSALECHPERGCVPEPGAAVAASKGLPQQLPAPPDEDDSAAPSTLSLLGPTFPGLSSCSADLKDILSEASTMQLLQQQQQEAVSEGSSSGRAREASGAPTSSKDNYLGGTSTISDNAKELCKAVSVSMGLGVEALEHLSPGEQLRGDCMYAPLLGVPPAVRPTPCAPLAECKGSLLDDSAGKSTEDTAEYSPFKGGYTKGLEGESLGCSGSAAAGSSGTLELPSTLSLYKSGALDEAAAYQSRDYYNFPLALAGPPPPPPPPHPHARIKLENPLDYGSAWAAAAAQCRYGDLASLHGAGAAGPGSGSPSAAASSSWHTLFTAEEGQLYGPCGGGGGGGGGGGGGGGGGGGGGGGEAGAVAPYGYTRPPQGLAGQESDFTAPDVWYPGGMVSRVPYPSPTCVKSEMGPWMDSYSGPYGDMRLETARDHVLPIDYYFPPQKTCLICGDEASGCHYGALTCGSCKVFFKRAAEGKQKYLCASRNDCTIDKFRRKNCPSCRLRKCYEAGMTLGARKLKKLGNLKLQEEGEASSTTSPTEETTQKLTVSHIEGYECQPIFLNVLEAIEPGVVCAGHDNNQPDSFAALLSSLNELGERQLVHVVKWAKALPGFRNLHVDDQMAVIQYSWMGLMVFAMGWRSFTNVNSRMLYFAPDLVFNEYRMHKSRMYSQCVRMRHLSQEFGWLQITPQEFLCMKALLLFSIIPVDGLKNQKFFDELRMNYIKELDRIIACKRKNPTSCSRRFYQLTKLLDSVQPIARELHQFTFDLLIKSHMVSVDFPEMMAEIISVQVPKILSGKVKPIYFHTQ

Nc1ccc(S(=O)(=O)Nc2cnc3ccccc3n2)cc1
not listed: [17] | [18] | [19] | [20]
inactive: all other assays above

CCCCC(CC)COCC1CO1 (centres undefined)
not listed: [20]
inactive: all other assays above

Nc1ncnc2nc[nH]c12
not listed: [7] | [13] | [17] | [19] | [20]
inactive: all other assays above

OC(CCl)CCl
not listed: [7] | [18] | [19] | [20]
inactive: all other assays above

Cc1[nH]c(=O)c(C#N)cc1-c1ccncc1
not listed: [7] | [11] | [12] | [17] | [18] | [20]
inactive: all other assays above

C=C(C)C(=O)OCCOC(=O)C(=C)C
not listed: [7] | [17] | [18]
inactive: all other assays above

CCCCNS(=O)(=O)c1ccccc1
not listed: [13] | [17] | [20]
inactive: all other assays above
